Structures are written as SMILES. Results filed as inconclusive are left out. Activity calls are given as the source filed them. How the source made its calls: active means hit-call score of the fitted dose curve at least 0.9, where 1 is the maximum; inconclusive means response in the unintended direction; inactive means score below 0.9.

Sequence of Cellular tumor antigen p53 (Homo sapiens) (P04637 whole entry, looked up): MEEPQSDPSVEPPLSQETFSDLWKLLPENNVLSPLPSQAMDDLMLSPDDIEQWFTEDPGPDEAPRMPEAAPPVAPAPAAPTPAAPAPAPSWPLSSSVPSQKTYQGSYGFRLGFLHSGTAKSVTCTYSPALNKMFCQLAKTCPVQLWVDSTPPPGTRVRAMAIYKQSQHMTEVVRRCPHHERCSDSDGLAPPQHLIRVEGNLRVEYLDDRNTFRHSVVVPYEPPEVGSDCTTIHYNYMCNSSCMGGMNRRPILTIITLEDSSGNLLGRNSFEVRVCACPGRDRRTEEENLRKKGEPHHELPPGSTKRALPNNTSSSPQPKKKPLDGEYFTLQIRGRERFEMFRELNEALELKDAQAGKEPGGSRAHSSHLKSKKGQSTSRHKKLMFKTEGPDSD

The first assay addresses Cellular tumor antigen p53 (Homo sapiens) (UniProt P04637). Put plainly: TOX21_p53_BLA_p5_ratio: Tox21 HCT-116 p53 Agonism Beta-lactamase Assay, Ratio, Phase 5 (AID 2283599). A digest of the protocol: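 HCT-116 p53-bla cells (4000/well) plated 5 h, dosed with compound (217-fold DMSO dilution) for 16 h at 37 C; CCF4-AM substrate 2 h at room temperature. Activity is the 460/530 nm emission ratio (405 nm excitation), fitted in gain-of-signal direction versus DMSO.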
What is called AC50 is the concentration giving half of the maximal activity seen. With `CCCCN1C(=O)[C@@H]([C@H](O)C2CCCCC2)NC(=O)C12CCN(Cc1ccc(Oc3ccc(C(=O)O)cc3)cc1)CC2`, the AC50 is 63.7 µM (active).
On to `c1ccc(C(O[C@@H]2CCCN(CCc3ccc4c(c3)OCO4)C2)c2ccccc2)cc1`, for which the result was inactive.
Regarding `Cn1c(=O)c2[nH]cnc2n(C)c1=O`, the outcome was inactive.
Still for that read-out and setting: the same measure for `CC(C)c1nnc2ccc(-c3ocnc3-c3cc(F)ccc3F)cn12`: “inactive”; for `O=C(O)c1cccc(C[C@@H]2COc3ccc(OCc4nc5cc(F)ccc5s4)cc3[C@@H]2O)c1`: “inactive”; for `CCCCCCCC/C=C\CCCCCCCC(=O)OC[C@@H](O)[C@H]1OC[C@H](O)[C@H]1O`: “inactive”.
Same read-out and setting: the same measure for `O=S1(=O)CCCO1`: “inactive”; for `C[C@]12C=CC(=O)C=C1CC[C@H]1[C@@H]3C[C@@H](O)[C@](O)(C(=O)CO)[C@@]3(C)C[C@H](O)[C@@]12F`: “inactive”; for `C=CN1CCCC1=O`: “inactive”.
Turning to `CC(=O)c1ccccc1`, the outcome was inactive.
As to `OC(Cn1cncn1)(Cn1cncn1)c1ccc(F)cc1F`, the outcome was inactive.
For the molecule `c1ccc2cc3ccccc3cc2c1`, the result was inactive.
Same read-out and setting: the same measure for `CCCCCCCCN(C)C`: “inactive”.
Regarding `CCn1nc(C)c2c1C(=O)NCC(c1ccc(O)cc1)=N2`, the result was inactive.
Same read-out and setting: the same measure for `CCc1cccc(CC)c1N`: “inactive”.
On the same count and under the same terms, the result for `O=C(O)c1ccc2c(c1)nc(C(=O)NC1CCN(C3CC3)CC1)n2Cc1cc(-c2ccc(Cl)s2)on1` reads “inactive”; that for `CCCCCCCCCC`, “inactive”; that for `NC(=O)NN=Cc1ccc([N+](=O)[O-])o1`, “inactive”.
`CC1(C)C(=O)N(Cl)C(=O)N1Cl`: the outcome was inactive.
As for `c1ccc2ncccc2c1`, the result was inactive.
Take `CCOC(N)=O`: the outcome was inactive.
For the molecule `CCCCCCCCCCCCCCCCOS(=O)(=O)O`, the result was inactive.
For the molecule `OCCOCCOCCO`, the result was inactive.
Same read-out and setting: the result for `OC(CCl)CCl` reads “inactive”.
Still for that read-out and setting: the result for `O=C1CN(N=Cc2ccc([N+](=O)[O-])o2)C(=O)N1` reads “inactive”.

Tested on in the next assay: not listed separately
Put plainly: TOX21_p53_BLA_p5_viability: Viability Assessment in the Tox21 HCT-116 p53 Agonism Beta-lactamase Assay, Phase 5 (AID 2283600). A digest of the protocol: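 Viability came from CellTiter-Glo ATP luminescence, read after 30 min at room temperature. Before this, HCT-116 p53-bla cells (4000/well) had 16 hours of compound exposure at 37C, with DMSO stocks diluted 217-fold on transfer.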
As for `Cn1c(=O)c2[nH]cnc2n(C)c1=O`, the call was inactive.
Still for that read-out and setting: the result for `CCCCCCCC/C=C\CCCCCCCC(=O)OC[C@@H](O)[C@H]1OC[C@H](O)[C@H]1O` reads “inactive”.
The same measure, in the same setting: the result for `O=S1(=O)CCCO1` reads “inactive”; that for `CCCCC(CC)C(=O)OCCOCCOCCOC(=O)C(CC)CCCC` (centres undefined), “inactive”.
Still for that read-out and setting: the result for `C=CN1CCCC1=O` reads “inactive”; that for `CC(=O)c1ccccc1`, “inactive”; that for `OC(Cn1cncn1)(Cn1cncn1)c1ccc(F)cc1F`, “inactive”.
Consider `CCCCOC(=O)c1ccccc1`, for which the molecule was called inactive.
With `c1ccc2cc3ccccc3cc2c1`, the molecule was classed as inactive.
Still for that read-out and setting: the result for `CCCCCCCCN(C)C` reads “inactive”.
For `CCc1cccc(CC)c1N`, the outcome was inactive.
The same measure, in the same setting: the same measure for `CCCCCCCCCCCCCCO`: “inactive”; for `CCCc1ccccc1`: “inactive”.
Same read-out and setting: the same measure for `CCc1ccc(O)c(C(C)(C)C)c1`: “inactive”; for `O=C(O)c1ccc2c(c1)nc(C(=O)NC1CCN(C3CC3)CC1)n2Cc1cc(-c2ccc(Cl)s2)on1`: “inactive”.
Still for that read-out and setting: the result for `NNC(=O)c1ccncc1` reads “inactive”; that for `CCCCCCCCCC`, “inactive”; that for `NC(=O)NN=Cc1ccc([N+](=O)[O-])o1`, “inactive”.
`CC1(C)C(=O)N(Cl)C(=O)N1Cl`: the outcome was inactive.
On the same count and under the same terms, the result for `c1ccc2ncccc2c1` reads “inactive”; that for `CCOC(N)=O`, “inactive”; that for `CCCCCCCCCCCCCCCCOS(=O)(=O)O`, “inactive”.
Same read-out and setting: the result for `OC(CCl)CCl` reads “inactive”; that for `O=C1CN(N=Cc2ccc([N+](=O)[O-])o2)C(=O)N1`, “inactive”.

These data come from PubChem BioAssay (EPA / NIEHS).
